Records with an inconclusive call do not appear. Calls of active or inactive are those of the source. Unless noted, calls follow the shape of the dose curve; as a rule, active = well fitted curve in the direction sought with a large enough effect in the repeat runs; inconclusive = weak or mixed curves; inactive = no such curve, though single readings can be large; an effect the other way counts as inactive or inconclusive.
Columns and labels:
[1] = qHTS assay for small molecule agonists of the p53 signaling pathway (AID 651631; calls by dose curve; also: nearly all actives have a fitted effect of over 15% in size)
Method in brief: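 Testing took place in human colorectal HCT-116 cells with stable p53RE-driven beta-lactamase. After 16 h of compound exposure at 37 °C, a FRET substrate was added and fluorescence recorded 2 h later.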

[2] = qHTS assay for small molecules that induce genotoxicity in human embryonic kidney cells expressing luciferase-tagged ATAD5 (AID 651632); also: nearly all actives have a fitted effect of over 15% in size
Method in brief: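 Reporter cells (HEK293T) express luciferase-tagged ATAD5, a protein that accumulates after DNA damage. Treat 16 hr at 37C/5% CO2, add Amplite, wait 30 min at RT, and read luminescence.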

[3] = qHTS assay for small molecule agonists of the p53 signaling pathway - cell viability (AID 651633; calls by dose curve; also: series mostly up to about 83 µM; nearly all actives have a fitted effect of over 30% in size)
Method in brief: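 p53RE-bla cells were treated with compound for 16 hours at 37 C. Cytotoxicity was then measured as CellTiter-Glo luminescence after 30 min at room temperature.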

[4] = qHTS assay for small molecules that induce genotoxicity in human embryonic kidney cells expressing luciferase-tagged ATAD5 - cell viability (AID 651634; calls by dose curve; also: nearly all actives have a fitted effect of over 25% in size)
Method in brief: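 Seeding of 2,000 HEK293T ATAD5-luciferase cells per well preceded pin-tool compound transfer. Plates sat 15.5 hr at 37C under 5% CO2, then fluorescence was read after 30 min with CellTiter-Fluor.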

[5] = qHTS assay for small molecule disruptors of the mitochondrial membrane potential - cell viability (AID 720634; calls by dose curve;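 also: human HepG2 liver cancer cells; series mostly up to about 83 µM; nearly all actives have a fitted effect of over 20% in size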)
Method in brief: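 Measuring cytotoxicity alongside mitochondrial potential, the screen quantified ATP by luminescence in HepG2 cells after 1 hr compound incubation and a 30 min room-temperature CellTiter-Glo step.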

[6] = qHTS assay for small molecule disruptors of the mitochondrial membrane potential (AID 720635)
Method in brief: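 HepG2 cells exposed to compound 1 hr at 37C, then Mito-MPS dye 30 min. Ratio read of aggregate (540/590 nm) versus monomer (490/535 nm) fluorescence.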

[7] = qHTS assay to test for compound auto fluorescence at 590 nm (red) in HepG2 cells (AID 720674)
Method in brief: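 HepG2 cells, 2,000 per well in MEM with 10% FBS, attached overnight at 37 C, then got 23 nL compound or DMSO. After 1 hr at 37 C, 5% CO2, red fluorescence was read at 540/590 nm against Rose Bengal sodium as reference.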

[8] = qHTS assay to test for compound auto fluorescence at 535 nm (green) in HepG2 cells (AID 720675)
[9] = qHTS assay to test for compound auto fluorescence at 460 nm (blue) in HEK293 cells (AID 720678)
Method in brief: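 HEK293 cells (2,000 per well, medium with 10% dialyzed FBS) attached for 4-5 hr at 37C, then received compound and stood overnight at 37C, 5% CO2. Blue fluorescence was read at Ex/Em 405/460 nm and expressed relative to triamterene.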

[10] = qHTS assay to test for compound auto fluorescence at 590 nm (red) in HEK293 cells (AID 720679)
Method in brief: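 HEK293 cells (2,000/well, medium with 10% dialyzed FBS) attached for 4-5 hr at 37C, received 23 nL compound and were incubated overnight at 37C, 5% CO2. Red fluorescence was then read at 540/590nm Ex/Em, referenced to Rose Bengal sodium.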

[11] = qHTS assay to test for compound auto fluorescence at 535 nm (green) in HEK293 cells (AID 720680)
[12] = qHTS assay to test for compound auto fluorescence at 460 nm (blue) in HEK293 cell free culture (AID 720681)
Method in brief: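 Compounds were added to cell-free DMEM with 10% FBS and fluorescence read directly. The blue channel used 405 nm excitation and 460 nm emission, with triamterene as the reference fluorophore.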

[13] = qHTS assay to test for compound auto fluorescence at 535 nm (green) in HEK293 cell free culture (AID 720682)
Method in brief: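 DMEM + 10% FBS, cell-free; cpd or DMSO pinned in; Ex485/Em535 read; output as fluorescein-equivalent signal.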

[14] = qHTS assay to test for compound auto fluorescence at 590 nm (red) in HEK293 cell free culture (AID 720683)
Method in brief: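 Cell-free wells of DMEM with 10% FBS received compound, and intrinsic fluorescence was read at excitation/emission 540/590 nm. Values expressed as equivalence to Rose Bengal sodium.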

[15] = qHTS assay to test for compound auto fluorescence at 590 nm (red) in HepG2 cell free culture (AID 720684)
Method in brief: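 Compounds are added to culture medium (MEM, 10% FBS) lacking cells, then fluorescence is read at excitation 540 nm, emission 590 nm, with Rose Bengal sodium as the equivalency standard.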

[16] = qHTS assay to test for compound auto fluorescence at 460 nm (blue) in HepG2 cell free culture (AID 720685)
Method in brief: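 Compound (23 nL) or DMSO pinned into cell-free MEM with 10% FBS; blue fluorescence read at 405/460 nm excitation/emission, expressed as auto-fluorescence equivalency to triamterene.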

[17] = qHTS assay to test for compound auto fluorescence at 535 nm (green) in HepG2 cell free culture (AID 720686)
[18] = qHTS assay to test for compound auto fluorescence at 460 nm (blue) in HepG2 cells (AID 720687)
Method in brief: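 HepG2 cells in MEM with 10% FBS, attached overnight at 37 C, were exposed to compound or DMSO for 1 hr at 37 C, 5% CO2. Blue fluorescence was read at 405/460 nm, with triamterene as reference fluorophore.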

[19] = target: Glucocorticoid receptor (Homo sapiens) (UniProt P04150); experiment: qHTS assay to identify small molecule agonists of the glucocorticoid receptor (GR) signaling pathway (AID 720691; active = well fitted activation curve with a large enough effect in the signal ratio in the repeat runs, not every such curve was filed as active; the % refers to the signal ratio)
Chain of Glucocorticoid receptor (Homo sapiens) (P04150 whole entry, looked up): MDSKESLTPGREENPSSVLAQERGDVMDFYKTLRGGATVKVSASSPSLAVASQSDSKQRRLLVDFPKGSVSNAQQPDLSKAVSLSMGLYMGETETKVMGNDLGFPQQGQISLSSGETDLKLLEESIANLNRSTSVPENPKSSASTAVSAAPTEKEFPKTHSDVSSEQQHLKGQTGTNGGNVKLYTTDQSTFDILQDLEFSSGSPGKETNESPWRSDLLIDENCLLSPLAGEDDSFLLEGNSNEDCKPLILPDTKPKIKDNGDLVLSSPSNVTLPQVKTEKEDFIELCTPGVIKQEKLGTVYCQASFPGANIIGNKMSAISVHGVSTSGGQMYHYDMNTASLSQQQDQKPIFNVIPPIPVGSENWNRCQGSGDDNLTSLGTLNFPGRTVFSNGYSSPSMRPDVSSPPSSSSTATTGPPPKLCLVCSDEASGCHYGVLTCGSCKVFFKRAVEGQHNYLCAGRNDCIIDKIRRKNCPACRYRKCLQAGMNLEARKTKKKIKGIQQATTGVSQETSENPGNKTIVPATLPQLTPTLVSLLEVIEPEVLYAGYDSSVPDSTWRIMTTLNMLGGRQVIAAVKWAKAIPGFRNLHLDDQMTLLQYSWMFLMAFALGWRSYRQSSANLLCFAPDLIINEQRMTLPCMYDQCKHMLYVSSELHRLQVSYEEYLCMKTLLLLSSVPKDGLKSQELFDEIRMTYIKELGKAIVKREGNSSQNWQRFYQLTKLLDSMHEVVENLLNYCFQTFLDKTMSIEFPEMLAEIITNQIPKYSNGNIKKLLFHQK
Method in brief: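 Reporter read-out: fluorescence intensity following 2 h room-temperature LiveBLAzer B/G FRET substrate loading. Prior step: GR-bla HeLa cells held 4 h, then treated 18 h at 37 C.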

[20] = target: Glucocorticoid receptor (Homo sapiens) (UniProt P04150); experiment: qHTS assay to identify small molecule antagonists of the glucocorticoid receptor (GR) signaling pathway (AID 720692; active = well fitted inhibition curve with a large enough effect in the signal ratio in the repeat runs, not every such curve was filed as active; the % refers to the signal ratio)
Method in brief: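 Dexamethasone (5 nM final) stimulated a stably integrated GRE-beta-lactamase reporter in HeLa cells during 18 h co-incubation with compounds; signal was quantified as fluorescence intensity of B/G FRET substrate after 2 h.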
% is scaled to controls: 0 for no effect and ±100 for the full control effect.

C[C@@H](O)[C@H]1C(=O)N2C(C(=O)O)=C(SCCN=CN)C[C@H]12
inactive: outcome [1] | Potency [2] | outcome [3] | Potency [4] | outcome [5] | Potency [6] | fluorescence, relative to Rose Bengal [7] -0.493% [at 18.6 µM] | fluorescence, % of fluorescein control [8] -0.19% [at 18.6 µM] | fluorescence, % of triamterene [9] 1.22% [at 18.6 µM] | fluorescence, % of fluorescent control [10] 0.0064% [at 18.6 µM] | fluorescence, % of fluorescein [11] 0.0698% [at 18.6 µM] | fluorescence, % of fluorescent control [12] 1.12% [at 18.6 µM] | activity change [13] -0.0504% [at 18.6 µM] | fluorescence, % of fluorescent control [14] -0.0922% [at 18.6 µM] | fluorescence, % of Rose Bengal [15] 0.208% [at 18.6 µM] | fluorescence, % of fluorescent control [16] 1.1% [at 18.6 µM] | fluorescence, % of fluorescein control [17] 0.0651% [at 18.6 µM] | fluorescence, % of fluorescent control [18] 0.982% [at 18.6 µM] | Potency [19] | outcome [20]

CC(=O)OC(C)OC(=O)C(C)c1ccc(-c2ccccc2)c(F)c1 (configuration not stated)
inactive: outcome [1] | Potency [2] | outcome [3] | Potency [4] | outcome [5] | Potency [6] | outcome [7] | outcome [8] | outcome [9] | outcome [10] | outcome [11] | outcome [12] | outcome [13] | outcome [14] | outcome [15] | outcome [16] | outcome [17] | outcome [18] | Potency [19] | outcome [20]

CC(=C(CCOC(=O)C(C)C)SSC(CCOC(=O)C(C)C)=C(C)N(C=O)Cc1cnc(C)nc1N)N(C=O)Cc1cnc(C)nc1N
inactive: outcome [1] | Potency [2] | outcome [3] | Potency [4] | outcome [5] | Potency [6] | outcome [7] | outcome [8] | outcome [9] | outcome [10] | outcome [11] | outcome [12] | outcome [13] | outcome [14] | outcome [15] | outcome [16] | outcome [17] | outcome [18] | Potency [19]

O=S(=O)(O)CCN1CCN(CCO)CC1
inactive: outcome [1] | Potency [2] | outcome [3] | Potency [4] | outcome [5] | Potency [6] | outcome [7] | outcome [8] | outcome [9] | outcome [10] | outcome [11] | outcome [12] | outcome [13] | outcome [14] | outcome [15] | outcome [16] | outcome [17] | outcome [18] | Potency [19] | outcome [20]

Cc1nc2n(c(=O)c1CCN1CCC(c3noc4cc(F)ccc34)CC1)CCC[C@H]2O
inactive: outcome [1] | Potency [2] | outcome [3] | Potency [4] | outcome [5] | Potency [6] | outcome [7] | outcome [8] | outcome [9] | outcome [10] | outcome [11] | outcome [12] | outcome [13] | outcome [14] | outcome [15] | outcome [16] | outcome [18] | Potency [19]

COC(=O)c1ccccc1C(=O)c1ccc(OCCN2CCCCC2)cc1
inactive: outcome [1] | Potency [2] | outcome [3] | Potency [4] | outcome [5] | Potency [6] | outcome [7] | outcome [8] | outcome [9] | outcome [10] | outcome [11] | outcome [12] | outcome [13] | outcome [14] | outcome [15] | outcome [16] | outcome [17]

Cc1ccc2c(c1)OCC(=O)CO2
inactive: outcome [1] | Potency [2] | outcome [3] | Potency [4] | outcome [5] | Potency [6] | outcome [7] | outcome [8] | outcome [9] | outcome [10] | outcome [11] | outcome [12] | outcome [13] | outcome [14] | outcome [15] | outcome [16] | outcome [18] | Potency [19] | outcome [20]

Cc1cccc(C)c1NC(=O)c1ccccc1C(=O)O
inactive: outcome [1] | Potency [2] | outcome [3] | Potency [4] | outcome [5] | Potency [6] | outcome [7] | outcome [9] | outcome [10] | outcome [11] | outcome [12] | outcome [13] | outcome [15] | outcome [16] | outcome [17] | outcome [18] | Potency [19] | outcome [20]

C=C(C)C1CCC(C)(O)CC1 (configuration not stated)
inactive: outcome [1] | Potency [2] | outcome [3] | Potency [4] | outcome [5] | Potency [6] | outcome [7] | outcome [9] | outcome [10] | outcome [11] | outcome [12] | outcome [13] | outcome [14] | outcome [15] | outcome [16] | outcome [17] | Potency [19] | outcome [20]

COc1cc(NS(=O)(=O)c2ccc(N)cc2)nc(OC)n1
inactive: outcome [1] | Potency [2] | outcome [3] | Potency [4] | outcome [5] | Potency [6] | fluorescence, relative to Rose Bengal [7] -0.297% [at 18.6 µM] | fluorescence, % of triamterene [9] 0.216% [at 18.6 µM] | fluorescence, % of fluorescent control [10] -0.0598% [at 18.6 µM] | fluorescence, % of fluorescein [11] 0.0037% [at 18.6 µM] | fluorescence, % of fluorescent control [12] 0.0589% [at 18.6 µM] | activity change [13] -0.0247% [at 18.6 µM] | fluorescence, % of fluorescent control [14] 0.0115% [at 18.6 µM] | fluorescence, % of Rose Bengal [15] 0.441% [at 18.6 µM] | fluorescence, % of fluorescent control [16] -0.0655% [at 18.6 µM] | fluorescence, % of fluorescein control [17] -0.0376% [at 18.6 µM] | Potency [19]

O=C1CCCC(=O)O1
inactive: outcome [1] | Potency [2] | outcome [3] | Potency [4] | outcome [5] | Potency [6] | outcome [7] | outcome [9] | outcome [10] | outcome [11] | outcome [12] | outcome [13] | outcome [14] | outcome [15] | outcome [16] | outcome [18]

CN1CCN(CC(=O)N2c3ccccc3C(=O)Nc3cccnc32)CC1
inactive: outcome [1] | Potency [2] | outcome [3] | Potency [4] | outcome [5] | Potency [6] | outcome [7] | outcome [9] | outcome [10] | outcome [11] | outcome [12] | outcome [13] | outcome [14] | outcome [15] | outcome [16] | outcome [17] | outcome [18] | Potency [19]

Nc1ccc(S(=O)(=O)Nc2ccc(Cl)nn2)cc1
inactive: outcome [1] | Potency [2] | outcome [3] | Potency [4] | outcome [5] | Potency [6] | outcome [7] | outcome [8] | outcome [9] | outcome [10] | outcome [11] | outcome [12] | outcome [13] | outcome [15] | outcome [16] | outcome [18]

CCOC(=O)c1ncn2c1CN(C)C(=O)c1cc(F)ccc1-2
inactive: outcome [1] | Potency [2] | outcome [3] | Potency [4] | outcome [5] | Potency [6] | outcome [7] | outcome [9] | outcome [10] | outcome [11] | outcome [12] | outcome [13] | outcome [14] | outcome [15] | outcome [16] | outcome [18]
